Assay results from the supplement of paper PMC11732987, “Enantioselective OTUD7B fragment discovery through chemoproteomics screening and high-throughput optimisation” (Communications Chemistry, 2025).

How the values were obtained:
Assay in all cases: log2 ratio of Biotin-Ahx-Ub-VS probe labelling (fragment/DMSO); higher = less target engagement (more negative = stronger competition), active = hit call of the paper (q ≤ 0.05, log2 ratio ≤ -1)
Details in all cases: compound concentration: 200 uM; treatment time: 3 h
[1] = target: T1, USP19 (UniProt O94966)
T1 sequence (whole entry): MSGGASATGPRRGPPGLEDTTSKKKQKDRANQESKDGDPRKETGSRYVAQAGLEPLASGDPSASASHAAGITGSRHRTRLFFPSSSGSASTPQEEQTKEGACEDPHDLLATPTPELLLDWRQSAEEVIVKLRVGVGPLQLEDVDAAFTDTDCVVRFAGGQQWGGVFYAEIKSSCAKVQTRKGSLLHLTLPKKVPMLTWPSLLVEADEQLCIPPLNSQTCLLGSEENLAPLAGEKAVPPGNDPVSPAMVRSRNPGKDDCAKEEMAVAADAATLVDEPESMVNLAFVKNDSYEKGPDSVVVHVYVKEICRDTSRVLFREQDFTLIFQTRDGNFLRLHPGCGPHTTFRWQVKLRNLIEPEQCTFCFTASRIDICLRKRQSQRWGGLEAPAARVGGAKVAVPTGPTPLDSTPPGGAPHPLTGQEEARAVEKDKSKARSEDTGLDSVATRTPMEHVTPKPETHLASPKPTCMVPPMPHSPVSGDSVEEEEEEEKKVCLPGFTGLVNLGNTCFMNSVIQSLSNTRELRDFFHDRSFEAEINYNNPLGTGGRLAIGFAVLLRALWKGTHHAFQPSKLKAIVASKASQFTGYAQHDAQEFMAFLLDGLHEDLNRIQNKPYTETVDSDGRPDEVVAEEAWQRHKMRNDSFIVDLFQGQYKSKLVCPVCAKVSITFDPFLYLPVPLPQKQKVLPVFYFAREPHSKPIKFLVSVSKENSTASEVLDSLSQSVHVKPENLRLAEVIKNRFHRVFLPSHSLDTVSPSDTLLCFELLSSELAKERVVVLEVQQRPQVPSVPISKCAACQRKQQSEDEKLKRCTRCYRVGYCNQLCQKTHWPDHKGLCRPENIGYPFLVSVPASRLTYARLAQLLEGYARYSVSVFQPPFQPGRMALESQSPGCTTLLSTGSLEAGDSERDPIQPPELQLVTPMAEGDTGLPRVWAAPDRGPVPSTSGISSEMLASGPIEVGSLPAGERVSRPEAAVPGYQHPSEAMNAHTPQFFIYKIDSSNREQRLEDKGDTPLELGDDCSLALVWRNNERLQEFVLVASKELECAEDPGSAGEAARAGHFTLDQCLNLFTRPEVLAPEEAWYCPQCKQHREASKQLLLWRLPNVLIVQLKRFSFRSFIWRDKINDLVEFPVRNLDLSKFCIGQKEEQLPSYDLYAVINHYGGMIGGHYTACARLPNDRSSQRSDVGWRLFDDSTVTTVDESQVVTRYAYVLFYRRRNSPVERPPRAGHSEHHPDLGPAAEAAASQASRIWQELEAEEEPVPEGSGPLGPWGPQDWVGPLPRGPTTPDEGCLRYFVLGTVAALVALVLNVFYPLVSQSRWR
In short: (§1)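 Average log2 ratios of fragment over vehicle were obtained by unpaired t-test from global-median-normalised Spectronaut label-free quantities. Proteins with ≥2 unique peptides were included. HEK293T lysate (495 µg per sample) was treated in triplicate with fragment at 200 µM or vehicle for 3 h, then with Biotin-Ahx-Ub-VS at 0.5 µM final for 1 h, and labelled DUBs were NeutrAvidin-enriched and run by diaPASEF LC-MS/MS.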

[2] = target: USP24 (UniProt Q9UPU5)
USP24, sequence (Q9UPU5 whole entry): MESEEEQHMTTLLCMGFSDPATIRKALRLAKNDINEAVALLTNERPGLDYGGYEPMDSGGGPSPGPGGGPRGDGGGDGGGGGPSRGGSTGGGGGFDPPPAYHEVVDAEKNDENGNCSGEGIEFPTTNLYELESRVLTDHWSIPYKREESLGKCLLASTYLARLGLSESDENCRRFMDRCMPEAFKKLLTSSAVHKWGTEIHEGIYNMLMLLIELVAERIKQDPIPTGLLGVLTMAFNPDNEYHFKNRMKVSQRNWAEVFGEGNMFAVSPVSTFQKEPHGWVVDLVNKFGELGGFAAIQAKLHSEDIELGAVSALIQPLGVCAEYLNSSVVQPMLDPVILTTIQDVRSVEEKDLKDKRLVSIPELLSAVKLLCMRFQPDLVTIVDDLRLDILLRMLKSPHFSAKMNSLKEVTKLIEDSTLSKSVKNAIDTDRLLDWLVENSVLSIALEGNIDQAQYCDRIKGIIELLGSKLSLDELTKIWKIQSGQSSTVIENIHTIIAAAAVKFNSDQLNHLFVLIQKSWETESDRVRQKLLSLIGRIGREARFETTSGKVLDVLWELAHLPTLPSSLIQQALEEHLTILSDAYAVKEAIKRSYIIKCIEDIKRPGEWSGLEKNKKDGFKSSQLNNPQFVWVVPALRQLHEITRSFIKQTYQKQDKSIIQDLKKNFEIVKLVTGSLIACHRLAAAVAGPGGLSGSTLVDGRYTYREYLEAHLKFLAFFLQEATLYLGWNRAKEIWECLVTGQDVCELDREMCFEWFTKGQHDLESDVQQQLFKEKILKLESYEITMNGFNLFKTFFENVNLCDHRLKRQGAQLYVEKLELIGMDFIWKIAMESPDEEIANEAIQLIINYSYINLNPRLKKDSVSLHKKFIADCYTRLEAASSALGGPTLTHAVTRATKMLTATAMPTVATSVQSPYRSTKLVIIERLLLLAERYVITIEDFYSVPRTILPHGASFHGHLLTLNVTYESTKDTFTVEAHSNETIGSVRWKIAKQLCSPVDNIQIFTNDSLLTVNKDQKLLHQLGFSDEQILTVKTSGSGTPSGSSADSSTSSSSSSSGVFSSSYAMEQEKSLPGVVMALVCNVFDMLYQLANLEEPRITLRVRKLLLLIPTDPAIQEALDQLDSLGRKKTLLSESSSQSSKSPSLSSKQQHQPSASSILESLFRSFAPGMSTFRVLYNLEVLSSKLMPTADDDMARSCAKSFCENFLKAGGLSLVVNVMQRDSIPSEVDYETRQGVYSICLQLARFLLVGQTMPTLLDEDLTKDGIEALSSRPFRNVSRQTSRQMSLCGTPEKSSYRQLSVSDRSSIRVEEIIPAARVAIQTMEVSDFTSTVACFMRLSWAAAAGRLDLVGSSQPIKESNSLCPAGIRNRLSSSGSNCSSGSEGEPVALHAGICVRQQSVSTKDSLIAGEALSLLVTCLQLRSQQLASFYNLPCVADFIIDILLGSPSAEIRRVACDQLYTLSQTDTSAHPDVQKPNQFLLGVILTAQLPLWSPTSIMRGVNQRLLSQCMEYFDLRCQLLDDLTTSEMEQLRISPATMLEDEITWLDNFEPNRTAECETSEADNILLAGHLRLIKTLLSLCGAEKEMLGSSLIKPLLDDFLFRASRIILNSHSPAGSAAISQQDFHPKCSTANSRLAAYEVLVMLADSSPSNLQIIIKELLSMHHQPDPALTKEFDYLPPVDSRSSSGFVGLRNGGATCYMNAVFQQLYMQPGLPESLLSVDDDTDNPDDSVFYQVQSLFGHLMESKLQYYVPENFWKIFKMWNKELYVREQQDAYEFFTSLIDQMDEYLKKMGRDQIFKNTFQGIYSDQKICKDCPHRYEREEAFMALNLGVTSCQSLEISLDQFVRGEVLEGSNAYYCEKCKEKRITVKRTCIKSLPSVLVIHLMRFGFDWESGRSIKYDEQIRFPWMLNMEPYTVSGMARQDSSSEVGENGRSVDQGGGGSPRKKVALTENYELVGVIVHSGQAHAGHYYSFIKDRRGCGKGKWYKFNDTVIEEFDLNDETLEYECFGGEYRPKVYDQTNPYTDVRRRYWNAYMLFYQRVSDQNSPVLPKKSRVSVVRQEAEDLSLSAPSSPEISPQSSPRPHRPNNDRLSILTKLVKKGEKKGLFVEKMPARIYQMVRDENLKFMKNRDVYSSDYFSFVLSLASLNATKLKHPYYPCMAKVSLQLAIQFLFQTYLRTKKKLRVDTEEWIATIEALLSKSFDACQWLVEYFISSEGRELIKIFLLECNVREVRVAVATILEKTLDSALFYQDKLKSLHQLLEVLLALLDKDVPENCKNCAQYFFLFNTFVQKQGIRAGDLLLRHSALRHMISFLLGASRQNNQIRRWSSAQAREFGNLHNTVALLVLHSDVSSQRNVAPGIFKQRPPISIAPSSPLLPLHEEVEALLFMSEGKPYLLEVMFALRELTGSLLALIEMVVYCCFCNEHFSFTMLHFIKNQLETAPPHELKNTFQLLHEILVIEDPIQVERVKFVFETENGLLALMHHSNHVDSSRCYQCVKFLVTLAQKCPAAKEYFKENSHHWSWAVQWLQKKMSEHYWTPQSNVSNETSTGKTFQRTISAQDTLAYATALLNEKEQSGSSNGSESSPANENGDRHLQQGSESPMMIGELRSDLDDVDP
In short: as §1

[3] = target: T2, USP25 (UniProt Q9UHP3)
T2 sequence (whole entry): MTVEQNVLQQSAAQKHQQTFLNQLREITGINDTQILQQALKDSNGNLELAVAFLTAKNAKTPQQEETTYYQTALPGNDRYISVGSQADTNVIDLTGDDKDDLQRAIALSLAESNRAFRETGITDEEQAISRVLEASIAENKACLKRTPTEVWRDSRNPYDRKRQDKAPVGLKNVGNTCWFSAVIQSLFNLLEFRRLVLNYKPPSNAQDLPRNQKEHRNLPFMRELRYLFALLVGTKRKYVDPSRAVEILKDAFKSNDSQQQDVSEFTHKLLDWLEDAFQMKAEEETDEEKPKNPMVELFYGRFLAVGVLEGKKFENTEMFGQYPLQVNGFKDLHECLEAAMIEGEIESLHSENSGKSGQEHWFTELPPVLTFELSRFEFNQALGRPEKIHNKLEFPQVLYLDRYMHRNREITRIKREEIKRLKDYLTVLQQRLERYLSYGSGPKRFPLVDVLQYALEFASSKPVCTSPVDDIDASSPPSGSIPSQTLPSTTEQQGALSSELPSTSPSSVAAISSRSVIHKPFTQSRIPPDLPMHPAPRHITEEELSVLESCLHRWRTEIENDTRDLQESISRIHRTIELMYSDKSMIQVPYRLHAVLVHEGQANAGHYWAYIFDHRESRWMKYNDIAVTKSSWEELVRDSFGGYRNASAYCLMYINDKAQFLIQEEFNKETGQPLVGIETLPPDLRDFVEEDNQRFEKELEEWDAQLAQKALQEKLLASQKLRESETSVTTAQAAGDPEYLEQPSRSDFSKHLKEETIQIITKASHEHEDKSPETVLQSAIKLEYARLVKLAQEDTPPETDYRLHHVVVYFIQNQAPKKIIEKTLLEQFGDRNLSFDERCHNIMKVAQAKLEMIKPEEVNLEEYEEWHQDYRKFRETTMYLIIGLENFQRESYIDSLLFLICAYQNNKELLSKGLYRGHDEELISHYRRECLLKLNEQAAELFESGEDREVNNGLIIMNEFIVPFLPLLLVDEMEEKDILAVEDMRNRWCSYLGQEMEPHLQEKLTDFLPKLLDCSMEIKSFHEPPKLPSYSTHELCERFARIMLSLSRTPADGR
In short: as §1

[4] = target: T3, USP28 (UniProt Q96RU2)
T3 sequence (whole entry): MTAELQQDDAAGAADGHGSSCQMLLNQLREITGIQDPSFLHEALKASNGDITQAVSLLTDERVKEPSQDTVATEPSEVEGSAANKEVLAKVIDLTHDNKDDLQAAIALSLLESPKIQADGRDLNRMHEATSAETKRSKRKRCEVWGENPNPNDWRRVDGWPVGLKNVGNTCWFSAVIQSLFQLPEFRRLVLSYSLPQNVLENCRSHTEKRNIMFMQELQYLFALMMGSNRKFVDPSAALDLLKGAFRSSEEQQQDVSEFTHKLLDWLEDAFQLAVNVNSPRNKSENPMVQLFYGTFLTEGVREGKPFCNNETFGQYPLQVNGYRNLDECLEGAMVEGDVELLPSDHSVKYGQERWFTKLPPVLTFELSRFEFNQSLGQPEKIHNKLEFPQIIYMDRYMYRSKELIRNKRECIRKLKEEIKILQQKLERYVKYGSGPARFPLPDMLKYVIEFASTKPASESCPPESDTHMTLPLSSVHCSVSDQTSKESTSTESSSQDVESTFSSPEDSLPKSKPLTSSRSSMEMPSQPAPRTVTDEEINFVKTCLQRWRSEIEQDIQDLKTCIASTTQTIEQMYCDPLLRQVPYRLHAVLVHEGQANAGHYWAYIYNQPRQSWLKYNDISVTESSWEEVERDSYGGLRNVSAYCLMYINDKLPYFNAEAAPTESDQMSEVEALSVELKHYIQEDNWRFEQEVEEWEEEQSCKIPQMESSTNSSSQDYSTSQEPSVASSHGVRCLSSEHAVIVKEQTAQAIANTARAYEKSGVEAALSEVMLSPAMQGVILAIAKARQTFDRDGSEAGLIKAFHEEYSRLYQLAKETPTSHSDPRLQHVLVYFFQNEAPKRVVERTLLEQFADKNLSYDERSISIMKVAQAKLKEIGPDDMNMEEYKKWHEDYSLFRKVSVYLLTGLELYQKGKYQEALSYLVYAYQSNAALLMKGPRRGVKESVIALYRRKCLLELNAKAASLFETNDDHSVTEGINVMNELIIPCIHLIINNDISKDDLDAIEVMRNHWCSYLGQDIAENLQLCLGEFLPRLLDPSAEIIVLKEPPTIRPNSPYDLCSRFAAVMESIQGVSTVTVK
In short: as §1

Measured: log2 ratio of Biotin-Ahx-Ub-VS probe labelling

O=C(CCl)N1CCC(c2noc3cc(F)ccc23)CC1
inactive: [1] -0.49 | [2] -0.986 | [3] -0.302 | [4] -0.607
